Source: PubChem BioAssay (EPA / NIEHS)
Records with an inconclusive call do not appear. The source made the active and inactive calls. The calls were made as follows: active = hit-call score of the fitted dose curve at least 0.9, where 1 is the maximum; inconclusive = response in the unintended direction; inactive = score below 0.9.

What was measured:
[1] = biological target: Luciferin 4-monooxygenase (Photinus pyralis) (UniProt P08659); assay: CCTE_Simmons_QuantiLum_inhib_2: CCTE's Firefly Luciferase Inhibition Assay, Simmons Lab (AID 2283767);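 as to AC50: potency for inhibitors that lower luciferase luminescence relative to DMSO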
Chain of Luciferin 4-monooxygenase (Photinus pyralis) (P08659 whole entry, looked up): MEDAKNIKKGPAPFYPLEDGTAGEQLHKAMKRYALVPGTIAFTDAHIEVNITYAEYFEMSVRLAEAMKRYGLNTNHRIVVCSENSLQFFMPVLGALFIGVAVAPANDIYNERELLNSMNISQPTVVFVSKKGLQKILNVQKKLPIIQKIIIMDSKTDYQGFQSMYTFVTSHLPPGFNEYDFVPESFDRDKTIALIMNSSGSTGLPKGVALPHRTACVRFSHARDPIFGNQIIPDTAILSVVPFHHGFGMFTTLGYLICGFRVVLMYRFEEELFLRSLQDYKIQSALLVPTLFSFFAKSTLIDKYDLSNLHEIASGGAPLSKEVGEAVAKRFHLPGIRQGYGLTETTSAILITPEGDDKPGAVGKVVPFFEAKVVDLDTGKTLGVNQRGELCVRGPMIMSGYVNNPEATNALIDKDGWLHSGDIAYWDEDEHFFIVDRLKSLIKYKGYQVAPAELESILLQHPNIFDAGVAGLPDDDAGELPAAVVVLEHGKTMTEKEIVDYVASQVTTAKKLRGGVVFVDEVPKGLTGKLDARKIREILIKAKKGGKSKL
Method in brief: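 Counter-screen for nonspecific enzyme inhibition: purified firefly luciferase incubated 30 min at 37C with chemicals up to 87.5 uM final, then luminescence measured after luciferin/dATP injection; activity fitted against DMSO baseline.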

[2] = ACEA_AR_agonist_AUC_viability: ACEA Biosciences xCELLigence Real-Time Cell Analysis on Androgen Receptor Agonism for Viability (AID 2283775);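 as to AC50: viability read 80 hours after compound addition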
Method in brief: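 Read-out is area under the impedance curve at 80 h post-dose in 22Rv1 cells, with DMSO as baseline and signal loss taken as reduced viability. Compounds ran in duplicate from 100 uM final.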

[3] = ACEA_AR_antagonist_AUC_viability: ACEA Biosciences xCELLigence Real-Time Cell Analysis on Androgen Receptor Antagonism for Viability (AID 2283776);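 also: 22Rv1 human prostate cancer cells growing on impedance electrode plates; area under impedance growth curve at 80 h after dosing as viability; hits lower the growth signal relative to DMSO meaning cytotoxicity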
Method in brief: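 Real-time electrical impedance tracks 22Rv1 proliferation after continuous compound exposure (top 100 uM final, 1:4 steps, 8 concentrations). The 80 h area-under-curve serves as the cytotoxicity readout relative to DMSO.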

[4] = ACEA_ER_AUC_viability: ACEA Biosciences xCELLigence Real-Time Cell Analysis on Estrogen Receptor Agonism for Viability (AID 2283782);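 also: hit means loss of impedance signal meaning reduced cell growth or viability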
Method in brief: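 T-47D; phenol red-free RPMI1640 + 10% CS-FBS; 8 conc., 1:4 serial, max 100 uM final, ≤0.5% DMSO; n = 2; continuous exposure; impedance monitored to 80 h post-dose; AUC vs DMSO.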

[5] = STM_H9_NormalizedViability: Cytotoxicity Assessment at 120 hours in the Stemina devTOX quickPredict H9 human embryonic stem cell (hESC)-based Assay (AID 2283784)
Method in brief: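 Chemicals are tested blinded on H9 human embryonic stem cells in the pluripotent state, with medium exchanged daily. After background correction, fluorescence from CellTiter-Fluor is scaled against 0.1% DMSO wells, and decreases are scored.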

AR (gene 367) [6] = biological target: AR (gene 367) (UniProt P10275); assay: ACEA_AR_agonist_80hr: ACEA Biosciences xCELLigence Real-Time Cell Analysis on Androgen Receptor Agonism for Proliferation (AID 2283783);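 also: hits increase impedance growth signal above DMSO baseline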
Chain of AR (gene 367) (P10275 whole entry, looked up): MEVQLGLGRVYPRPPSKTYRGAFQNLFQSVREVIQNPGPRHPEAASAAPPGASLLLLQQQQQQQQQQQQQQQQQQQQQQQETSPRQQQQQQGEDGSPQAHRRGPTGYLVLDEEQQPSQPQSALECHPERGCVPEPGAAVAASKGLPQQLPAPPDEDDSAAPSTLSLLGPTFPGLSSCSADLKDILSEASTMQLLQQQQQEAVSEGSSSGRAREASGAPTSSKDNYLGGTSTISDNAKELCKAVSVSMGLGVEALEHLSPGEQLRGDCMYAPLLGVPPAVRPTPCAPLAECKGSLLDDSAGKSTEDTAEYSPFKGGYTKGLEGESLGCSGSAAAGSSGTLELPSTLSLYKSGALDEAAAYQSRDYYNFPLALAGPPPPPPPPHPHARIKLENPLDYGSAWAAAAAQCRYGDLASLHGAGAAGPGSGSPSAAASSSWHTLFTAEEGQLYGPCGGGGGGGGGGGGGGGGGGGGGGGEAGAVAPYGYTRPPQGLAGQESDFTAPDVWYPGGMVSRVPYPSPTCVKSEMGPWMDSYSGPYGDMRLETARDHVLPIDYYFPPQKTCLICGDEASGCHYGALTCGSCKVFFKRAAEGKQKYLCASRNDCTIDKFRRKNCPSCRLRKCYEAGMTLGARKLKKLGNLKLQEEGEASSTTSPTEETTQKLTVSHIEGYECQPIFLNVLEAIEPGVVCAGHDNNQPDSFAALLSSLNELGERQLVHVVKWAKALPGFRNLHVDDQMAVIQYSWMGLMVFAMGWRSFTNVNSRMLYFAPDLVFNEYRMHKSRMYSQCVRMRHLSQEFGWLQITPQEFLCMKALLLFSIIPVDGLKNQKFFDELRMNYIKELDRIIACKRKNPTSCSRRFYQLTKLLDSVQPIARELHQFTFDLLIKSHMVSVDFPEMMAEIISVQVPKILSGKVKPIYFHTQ
Method in brief: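 Androgen-driven proliferation in 22Rv1 cells is tracked as electrical impedance, taken 80 h after continuous exposure to compound (eight concentrations, 1:4 steps, maximum 100 uM final). Activity is fitted in the positive direction with DMSO as baseline.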

AR (gene 367) [7] = biological target: AR (gene 367) (UniProt P10275); assay: ACEA_AR_antagonist_80hr: ACEA Biosciences xCELLigence Real-Time Cell Analysis on Androgen Receptor Antagonism for Proliferation (AID 2283787);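 also: 22Rv1 human prostate cancer cells with growth followed by electrical impedance; hits lower the impedance growth signal relative to DMSO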
Method in brief: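 Growth-kinetic antagonist readout in 22Rv1 cells, taken 80 h after continuous compound exposure. Activity fitted as signal loss relative to DMSO negative control.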

[8] = ArunA_NOG_NucleusCount: ArunA Biomedical's Neurite Outgrowth (NOG) Assay for Nucleus Count (AID 2283756)
Method in brief: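 Human H9-derived differentiated neurons were exposed for 48 h right after seeding. Hoechst-stained nuclei gated by size and intensity were counted by automated high-content imaging as viable neurons. Loss of signal vs DMSO.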

[9] = ArunA_NOG_NeuriteLength: ArunA Biomedical's Neurite Outgrowth (NOG) Assay for Neurite Length (AID 2283757)
Method in brief: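 Differentiated human H9-derived neurons were exposed for 48 h from seeding, then stained with Hoechst and βIII-tubulin. Automated high-content imaging gave total neurite length per valid neuron, counting processes >10 um. Loss of signal was scored versus DMSO.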

[10] = ArunA_NOG_NeuritesPerNeuron: ArunA Biomedical's Neurite Outgrowth (NOG) Assay for Neurites Per Neuron (AID 2283758)
Method in brief: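 Differentiated human H9-derived neurons exposed to chemicals for 48 h from seeding, then stained with Hoechst and βIII-tubulin/DyLight 488. Automated imaging counted neurites (processes >10 um) per valid neuron; loss of signal versus DMSO scored.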

[11] = ArunA_NOG_BranchPointsPerNeurite: ArunA Biomedical's Neurite Outgrowth (NOG) Assay for Branch Points Per Neurite (AID 2283759)
Method in brief: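 Automated image analysis traced neurites (processes >10 um) from valid cell bodies after Hoechst and βIII-tubulin staining. hNN cells from H9 embryonic stem cells, 48 h exposure. Fitted bidirectionally against DMSO.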

[12] = tested on: zebrafish Androgen Receptor (AR), gene 100005148; assay: ATG_zfAR_XSP1: Attagene TRANS-FACTORIAL Multi-Species (XSP1) HepG2 Assay for zebrafish Androgen Receptor (AR) (AID 2283771)
Method in brief: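 HepG2 cells were transiently transfected with a zebrafish AR-GAL4 reporter system and partially stimulated with 3 nM 6-alpha-fluorotestosterone. Reporter mRNA was measured after 24 h dosing by RT-PCR with capillary electrophoresis, and gain-of-signal was fitted relative to DMSO.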

[13] = biological target: zebrafish Estrogen Receptor (ESR1), esr1 (gene 259252) (UniProt P57717); assay: ATG_zfER1_XSP1: Attagene TRANS-FACTORIAL Multi-Species (XSP1) HepG2 Assay for zebrafish Estrogen Receptor (ESR1) (AID 2283772)
Chain of zebrafish Estrogen Receptor (ESR1), esr1 (gene 259252) (P57717 whole entry, looked up, the tested form may be a part): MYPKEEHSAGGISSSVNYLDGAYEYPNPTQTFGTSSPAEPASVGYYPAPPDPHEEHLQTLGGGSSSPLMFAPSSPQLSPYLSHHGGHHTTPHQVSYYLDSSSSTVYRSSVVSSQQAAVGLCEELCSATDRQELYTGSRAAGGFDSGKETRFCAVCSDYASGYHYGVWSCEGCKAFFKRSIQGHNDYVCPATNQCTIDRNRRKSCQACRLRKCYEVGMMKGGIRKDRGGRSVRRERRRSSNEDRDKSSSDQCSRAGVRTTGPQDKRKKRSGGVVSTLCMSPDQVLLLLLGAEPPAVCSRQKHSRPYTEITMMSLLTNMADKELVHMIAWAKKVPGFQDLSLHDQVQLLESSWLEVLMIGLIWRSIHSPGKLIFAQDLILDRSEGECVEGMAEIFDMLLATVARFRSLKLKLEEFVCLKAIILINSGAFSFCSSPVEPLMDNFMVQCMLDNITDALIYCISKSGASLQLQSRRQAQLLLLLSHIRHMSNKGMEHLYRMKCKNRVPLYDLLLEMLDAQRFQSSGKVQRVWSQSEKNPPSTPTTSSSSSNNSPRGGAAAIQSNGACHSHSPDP
Method in brief: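 Transfect HepG2 with GAL4-UAS multi-reporter constructs; treat 24 h (medium carries 3 nM 6-alpha-fluorotestosterone); extract RNA, reverse-transcribe, PCR-amplify, FAM-label, digest with HpaI; resolve by capillary electrophoresis and compare against DMSO baseline.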

[14] = tested on: zebrafish Estrogen Receptor (ESR2B), gene 317733; assay: ATG_zfER2b_XSP1: Attagene TRANS-FACTORIAL Multi-Species (XSP1) HepG2 Assay for zebrafish Estrogen Receptor (ESR2B) (AID 2283773)
Method in brief: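 Gain-of-signal endpoint relative to DMSO: reporter transcript levels quantified by RT-PCR and capillary electrophoresis after 24 h compound exposure of HepG2 cells expressing a zebrafish ER2b-Gal4 chimera.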

[15] = tested on: frog Estrogen Receptor (ESR2), gene 100174814; assay: ATG_frER2_XSP1: Attagene TRANS-FACTORIAL Multi-Species (XSP1) HepG2 Assay for frog Estrogen Receptor (ESR2) (AID 2283774)
Method in brief: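 Transactivation of an exogenous receptor-Gal4 fusion is tracked in transfected HepG2 cells via induced reporter transcript levels. After 24 h treatment, RT-PCR with capillary electrophoresis quantifies signal gain over DMSO.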

[16] = tested on: frog Estrogen Receptor (ESR1), gene 398734; assay: ATG_frER1_XSP1: Attagene TRANS-FACTORIAL Multi-Species (XSP1) HepG2 Assay for frog Estrogen Receptor (ESR1) (AID 2283777)
Method in brief: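 Human hepatoma HepG2 cells carried transiently transfected multiplexed Gal4-driven reporters and were exposed to test chemicals for 24 hours. Transcripts were quantified by fluorescent RT-PCR with capillary electrophoresis, referenced to DMSO.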

[17] = tested on: zebrafish Estrogen Receptor (ESR2A), gene 317734; assay: ATG_zfER2a_XSP1: Attagene TRANS-FACTORIAL Multi-Species (XSP1) HepG2 Assay for zebrafish Estrogen Receptor (ESR2A) (AID 2283778)
Method in brief: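 Cells were transfected, dosed for 24 h, then total RNA was isolated. After oligo(dT) reverse transcription, reporter sequences were amplified, FAM-labelled by primer extension, digested with HpaI and sized by capillary electrophoresis; DMSO served as baseline.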

[18] = biological target: chicken Estrogen Receptor (ESR1), ESR1 (gene 396099) (UniProt P06212); assay: ATG_chERa_XSP1: Attagene TRANS-FACTORIAL Multi-Species (XSP1) HepG2 Assay for chicken Estrogen Receptor (ESR1) (AID 2283779)
Chain of chicken Estrogen Receptor (ESR1), ESR1 (gene 396099) (P06212 whole entry, looked up, the tested form may be a part): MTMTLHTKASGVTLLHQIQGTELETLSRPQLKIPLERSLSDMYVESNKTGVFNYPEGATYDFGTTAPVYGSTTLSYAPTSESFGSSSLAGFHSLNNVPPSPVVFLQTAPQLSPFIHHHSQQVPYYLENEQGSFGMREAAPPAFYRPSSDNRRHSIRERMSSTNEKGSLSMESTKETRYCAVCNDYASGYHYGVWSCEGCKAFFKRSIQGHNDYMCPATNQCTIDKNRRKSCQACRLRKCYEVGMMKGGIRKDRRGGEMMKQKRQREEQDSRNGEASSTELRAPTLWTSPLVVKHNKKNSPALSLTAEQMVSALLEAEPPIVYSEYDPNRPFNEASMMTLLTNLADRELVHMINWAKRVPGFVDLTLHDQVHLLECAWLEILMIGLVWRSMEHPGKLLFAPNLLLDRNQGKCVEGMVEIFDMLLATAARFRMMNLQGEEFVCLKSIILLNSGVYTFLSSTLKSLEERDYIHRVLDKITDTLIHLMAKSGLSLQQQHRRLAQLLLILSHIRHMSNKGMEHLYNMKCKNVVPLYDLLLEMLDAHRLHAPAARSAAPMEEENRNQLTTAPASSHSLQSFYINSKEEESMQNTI
Method in brief: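 Human liver HepG2, transient MRTU transfection (NR-Gal4 chimeras, GAL4-UAS reporters); 24 h compound exposure; 3 nM 6-alpha-fluorotestosterone in medium. Total RNA → RT-PCR → 6-FAM primer extension → HpaI → CE. Positive direction vs DMSO baseline.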

[19] = biological target: Estrogen receptor (Homo sapiens) (UniProt P03372); assay: ATG_hERa_XSP1: Attagene TRANS-FACTORIAL Multi-Species (XSP1) HepG2 Assay for human Estrogen Receptor (ESR1) (AID 2283780)
Chain of Estrogen receptor (Homo sapiens) (P03372 whole entry, looked up, the tested form may be a part): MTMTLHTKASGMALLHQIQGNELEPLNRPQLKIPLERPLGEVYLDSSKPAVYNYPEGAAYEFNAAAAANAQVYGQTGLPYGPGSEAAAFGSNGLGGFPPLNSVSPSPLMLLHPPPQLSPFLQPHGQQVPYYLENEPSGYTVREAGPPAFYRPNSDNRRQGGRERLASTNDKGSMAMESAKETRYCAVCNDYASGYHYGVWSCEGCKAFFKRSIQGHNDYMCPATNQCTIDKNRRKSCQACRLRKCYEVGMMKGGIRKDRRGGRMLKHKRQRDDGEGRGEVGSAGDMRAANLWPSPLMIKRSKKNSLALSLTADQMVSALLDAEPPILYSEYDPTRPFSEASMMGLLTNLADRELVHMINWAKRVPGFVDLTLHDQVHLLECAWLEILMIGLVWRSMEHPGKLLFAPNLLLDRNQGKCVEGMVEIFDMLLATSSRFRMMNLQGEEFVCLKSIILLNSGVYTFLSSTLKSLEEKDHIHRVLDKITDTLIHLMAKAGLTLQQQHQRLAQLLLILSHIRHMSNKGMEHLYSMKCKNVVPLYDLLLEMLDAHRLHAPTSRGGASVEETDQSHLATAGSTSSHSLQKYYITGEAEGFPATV
Method in brief: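 HepG2 cells transiently transfected with GAL4-UAS reporter units and chimeric NR-Gal4 constructs; 24 h after dosing, reporter mRNA quantified by RT-PCR and capillary electrophoresis. Medium contained 3 nM 6-alpha-fluorotestosterone; activity fitted as gain-of-signal versus DMSO.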

[20] = tested on: turtle Estrogen Receptor (ESR1), gene 101933533; assay: ATG_trERa_XSP1: Attagene TRANS-FACTORIAL Multi-Species (XSP1) HepG2 Assay for turtle Estrogen Receptor (ESR1) (AID 2283781)
Method in brief: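 Activity was taken as gain of reporter transcript over DMSO controls. HepG2 cells carrying GAL4-UAS-driven reporters were exposed for 24 h before RNA was extracted and reporter sequences were measured by fluorescence after capillary separation.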

Measured: AC50

CC/C(=C\C(=N/O)C(N)=O)C(C)[N+](=O)[O-] (configuration not stated)
inactive: [1] | [2]
active: [3] 74.2 µM

O=c1n(CC2CO2)c(=O)n(CC2CO2)c(=O)n1CC1CO1 (configuration not stated)
inactive: [1]
active: [2] 0.571 µM | [3] 1.02 µM | [4] 35.7 µM | [5] 1.06 µM

Cc1ccc(N)cc1O
inactive: [4] | AR (gene 367) [6]
active: [1] 17.4 µM | [2] 89.7 µM | [3] 87.4 µM | AR (gene 367) [7] 74.4 µM

O=P(OC(CCl)CCl)(OC(CCl)CCl)OC(CCl)CCl
inactive: [8] | [9] | [10] | [11] | [1] | [12] | [13] | [17] | [4]
active: [14] 20.8 µM | [15] 26 µM | [2] 31.8 µM | [3] 29.8 µM | [16] 3.06 µM | [18] 3.85 µM | [19] 2.78 µM | [20] 5.66 µM

Cc1[nH]cnc1C[C@H]1CCc2c(C)c3ccccc3n2C1=O
inactive: [1]
active: [2] 44.5 µM | [3] 50.1 µM

O=C(O)CCN(C1(C(=O)NO)CCCC1)S(=O)(=O)c1ccc(Oc2ccc(F)cc2)cc1
inactive: [1] | [2] | [3]

NC(=O)NO
active: [5] 341 µM
inactive: [1] | [2] | [3]

Oc1ccc2c(c1)-c1ccccc1C2
active: [2] 50 µM | [3] 41.8 µM | [4] 79.2 µM | AR (gene 367) [7] 50 µM
inactive: [1] | AR (gene 367) [6]

On1ccccc1=S
active: [1] 9 µM | [2] 9.92 µM | [3] 50 µM | [4] 88.8 µM | [5] 8.35 µM
